Data taken from article PMC5540273 (PLoS ONE, 2017).

How the values were obtained:
Conditions in all cases: concentration: 1 μM, replicates: in singlicate; n = 1
[1] = system: T1, RSK2(Kin.Dom.1-N-terminal)
T1 construct: gene RPS6KA3

[2] = system: T2, RSK2(Kin.Dom.2-C-terminal)
T2 construct: gene RPS6KA3

[3] = system: T3, RSK3(Kin.Dom.1-N-terminal)
T3 construct: gene RPS6KA2

[4] = system: T4, RSK3(Kin.Dom.2-C-terminal)
T4 construct: gene RPS6KA2

[5] = system: T5, RSK4(Kin.Dom.1-N-terminal)
T5 construct: gene RPS6KA6

[6] = system: T6, RSK4(Kin.Dom.2-C-terminal)
T6 construct: gene RPS6KA6

S6K1 = system: S6K1
SBK1 = system: SBK1
SGK2 = system: SGK2
SGK3 = system: SGK3
SGK = system: SGK
SIK2 = system: SIK2
SIK = system: SIK
SLK = system: SLK
SNARK = system: T7, SNARK
T7 construct: gene NUAK2

SNRK = system: SNRK
SRC = system: SRC
SRMS = system: SRMS
SRPK1 = system: SRPK1
SRPK2 = system: SRPK2
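Further: KINOMEscan kinase panel screen.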

SMILES | %Inh [1] [%] | %Inh [2] [%] | %Inh [3] [%] | %Inh [4] [%] | %Inh [5] [%] | %Inh [6] [%] | %Inh (S6K1) [%] | %Inh (SBK1) [%] | %Inh (SGK2) [%] | %Inh (SGK3) [%] | %Inh (SGK) [%] | %Inh (SIK2) [%] | %Inh (SIK) [%] | %Inh (SLK) [%] | %Inh (SNARK) [%] | %Inh (SNRK) [%] | %Inh (SRC) [%] | %Inh (SRMS) [%] | %Inh (SRPK1) [%] | %Inh (SRPK2) [%]
N#Cc1ccc(-c2cc(-c3c[nH]nc3-c3ccccn3)ccn2)cc1 [GW693028] | 0 | 24 | 0 | 0 | 0 | 28 | 4 | 4 | 0 | 0 | 0 | 0 | 0 | 6 | 0 | 0 | 0 | 0 | 0 | 0
COc1ccc(Nc2nccc(N3CCC(NC(=O)Nc4cc(C)ccc4C)C3)n2)cc1 (stereo not drawn) [GSK1379741] | 0 | 0 | 18 | 0 | 0 | 0 | 11 | 0 | 0 | 0 | 0 | 0 | 0 | 0 | 0 | 0 | 0 | 0 | 27 | 0
CC(C)Oc1ccc2c(-c3ccnc(Nc4ccc(N5CCN(C)CC5)cc4)n3)cnn2n1 [GW696155] | 44 | 28 | 7 | 77 | 0 | 95.1 | 44 | 88 | 52 | 58 | 88 | 83 | 79 | 10 | 99.6 | 23 | 66 | 0 | 85 | 54
O=c1cc(N2CCOCC2)nc2n(Cc3cccc(F)c3)ccn12 [GSK2297430] | 0 | 0 | 14 | 0 | 0 | 6 | 0 | 6 | 0 | 0 | 0 | 2 | 4 | 18 | 0 | 0 | 12 | 0 | 23 | 0
O=C(NOCC1CC1)c1ccc(F)c(F)c1Nc1ccc(I)cc1Cl | 0 | 0 | 0 | 0 | 0 | 0 | 0 | 0 | 0 | 0 | 0 | 0 | 1 | 0 | 0 | 0 | 0 | 0 | 0 | 0
Cn1cc(-c2ccc3c(c2)CCN3C(=O)Cc2ccccc2Cl)c2c(N)ncnc21 [GSK2608885] | 0 | 23 | 87 | 12 | 0 | 18 | 14 | 25 | 0 | 3 | 0 | 52 | 96.4 | 99.2 | 89 | 0 | 99.1 | 98.4 | 56 | 0
CSc1ccc(-c2cc3ncnc(SCC(=O)O)c3s2)cc1 | 0 | 0 | 0 | 20 | 0 | 19 | 0 | 0 | 0 | 6 | 0 | 0 | 25 | 0 | 0 | 0 | 0 | 0 | 0 | 100
Fc1ccc(-c2ncn(CCCN3CCOCC3)c2-c2ccccn2)cc1 [SB-211742] | 0 | 49 | 0 | 35 | 0 | 0 | 0 | 0 | 0 | 0 | 0 | 0 | 11 | 23 | 0 | 0 | 0 | 0 | 0 | 60
Cl.Nc1ncnc2occ(-c3ccc(NC(=O)Nc4cc(C(F)(F)F)ccc4F)cc3)c12 [SB-707548] | 25 | 27 | 67 | 77 | 0 | 39 | 81 | 2 | 9 | 19 | 0 | 0 | 0 | 98 | 0 | 0 | 30 | 4 | 50 | 40
COc1cc2c(cc1OC[C@@H](O)CO)ncc1c3ccc(C#N)cc3[nH]c21 | 80 | 0 | 11 | 11 | 88 | 18 | 40 | 71 | 0 | 38 | 47 | 65 | 21 | 0 | 89 | 58 | 0 | 0 | 0 | 0
Cc1c(Cn2c(C)nn3c(=O)cc(N4CCOC(C)C4)nc23)cccc1C(F)(F)F (stereo not drawn) [GSK2344444] | 10 | 0 | 3 | 0 | 1 | 17 | 9 | 33 | 0 | 0 | 9 | 0 | 0 | 7 | 0 | 0 | 0 | 0 | 32 | 0
Cc1cn2c(=O)cc(N3CCOCC3)nc2n1Cc1cccc(Cl)c1Cl [GSK2334006] | 12 | 25 | 16 | 0 | 15 | 13 | 3 | 0 | 0 | 0 | 0 | 3 | 4 | 32 | 0 | 1 | 42 | 0 | 21 | 0
O=c1cc(N2CCOCC2)nc2n(Cc3cccc(C(F)(F)F)c3)ccn12 [GSK2297543] | 16 | 6 | 0 | 6 | 0 | 13 | 0 | 37 | 0 | 5 | 0 | 0 | 0 | 18 | 0 | 0 | 0 | 0 | 24 | 0
c1ccc(-c2cc(-c3c[nH]nc3-c3ccccn3)ccn2)cc1 [GW576604] | 0 | 0 | 0 | 4 | 0 | 8 | 0 | 0 | 0 | 0 | 0 | 0 | 0 | 0 | 0 | 0 | 0 | 0 | 24 | 9
CC(C)(C)n1cnc2c(N)ncnc21 [SKF-97359] | 0 | 18 | 2 | 18 | 0 | 46 | 5 | 0 | 0 | 0 | 0 | 0 | 0 | 0 | 0 | 0 | 0 | 0 | 0 | 36
